Laboratory results taken from PubChem BioAssay (NCATS).
Records with an inconclusive call do not appear. Entries that show only a call come without a potency. Values without a mark were called inactive. Active and inactive are the calls of the source. Calls follow the shape of the dose curve; as a rule, active = well fitted curve in the direction sought with a large enough effect; inconclusive = small, poorly fitted or top-dose-only effect, or another doubt; inactive = no such curve, though single readings can be large; an effect the other way counts as inactive or inconclusive. Where a SMILES comes first, the peptide text is derived from it. The star is where a group is joined. Cbz = O=C(OCc1ccccc1)*; CH2F = FC*

Assays:
[1] = P-glycoprotein substrates identified in KB-3-1 adenocarcinoma cell line, qHTS therapeutic library screen (AID 1346986); also: nearly all actives have a fitted effect of over 60% in size
Method in brief: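 Using luminescence to quantify ATP, parental and P-gp-overexpressing KB cells were compared after 72 h compound titration. KB-8-5-11 was also run with the P-gp inhibitor tariquidar.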

[2] = P-glycoprotein substrates identified in KB-8-5-11 adenocarcinoma cell line, qHTS therapeutic library screen (AID 1346987); also: nearly all actives have a fitted effect of over 65% in size; as to activity change, negative = cytotoxicity: series mostly up to about 44 µM
Method in brief: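 In this qHTS, P-gp-rich KB-8-5-11 cells received library compounds across a concentration range. Viability was quantified by luminescence after 72 h at 37 degree C.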

COc1cc(C)c(C(=O)O[C@@H]2[C@H](O)[C@@H](CO)O[C@H]2n2ccc(=O)[nH]c2=O)c(OC)c1
Potency [1]: inactive
Potency [2]: inactive

OCC(O)C(c1c[nH]c2ccccc12)c1c[nH]c2ccccc12 (stereo unspecified)
Potency [1]: inactive
Potency [2]: inactive

Cc1cc(CO)c(O)c(C(=O)CC2CC(=O)NC(=O)C2)c1
Potency [1]: inactive
Potency [2]: inactive

C=C1CCC2(OC1)OC1CC3C4CC=C5CC(O)CC(O[C@@H]6OC[C@H](OC(=O)C(O)C(C)CC)[C@H](O)[C@H]6O[C@@H]6O[C@@H](C)[C@H](O)[C@@H](O)[C@H]6O)C5(C)C4CCC3(C)C1C2C (stereo partly specified)
outcome [1]: inactive [at 9.29 µM]
outcome [2]: inactive [at 9.29 µM]

CC(=O)OC1CC2C(C)(C)C(=O)C=CC2(C)C2CC(=O)C3=C(CCC3C3=CC(O)OC3=O)C12C (stereo unspecified)
Potency [1]: inactive
Potency [2]: inactive

CC1(C)CC[C@]2(C(=O)O)CC[C@]3(C)C(=CCC4[C@@]5(C)CC[C@H](O[C@@H]6O[C@H](C(=O)O)[C@@H](O)[C@H](O[C@@H]7O[C@H](CO)[C@H](O)[C@H](O)[C@H]7O)[C@H]6O[C@@H]6O[C@H](CO)[C@@H](O)[C@H](O)[C@H]6O)C(C)(C)C5CC[C@]43C)[C@@H]2C1 (stereo partly specified)
outcome [1]: inactive [at 5.11 µM]
activity change, negative = cytotoxicity [2]: 3.75% [at 5.11 µM]

CC/C=C/C=C/C1(C)OC(CC(CO)OC)=CC1=O (stereo unspecified)
Potency [1]: inactive
Potency [2]: inactive

COC(=O)CC[C@H](NC(=O)[C@H](CC(C)C)NC(=O)OCc1ccccc1)C(=O)N[C@@H](Cc1cnc[nH]1)C(=O)N[C@@H](CC(=O)OC)C(=O)CF (Cbz-LE(OMe)HD(OMe)-CH2F)
outcome [1]: inactive [at 9.29 µM]
activity change, negative = cytotoxicity [2]: 6.58% [at 9.29 µM]
